About 7,900 targets were measured; listed, in parts, are those with a hit and a random draw of the rest. About 0.6% of all pairs of compound and target were hits.

Sequence of UniProt Q10471 (Q10471 whole entry, looked up): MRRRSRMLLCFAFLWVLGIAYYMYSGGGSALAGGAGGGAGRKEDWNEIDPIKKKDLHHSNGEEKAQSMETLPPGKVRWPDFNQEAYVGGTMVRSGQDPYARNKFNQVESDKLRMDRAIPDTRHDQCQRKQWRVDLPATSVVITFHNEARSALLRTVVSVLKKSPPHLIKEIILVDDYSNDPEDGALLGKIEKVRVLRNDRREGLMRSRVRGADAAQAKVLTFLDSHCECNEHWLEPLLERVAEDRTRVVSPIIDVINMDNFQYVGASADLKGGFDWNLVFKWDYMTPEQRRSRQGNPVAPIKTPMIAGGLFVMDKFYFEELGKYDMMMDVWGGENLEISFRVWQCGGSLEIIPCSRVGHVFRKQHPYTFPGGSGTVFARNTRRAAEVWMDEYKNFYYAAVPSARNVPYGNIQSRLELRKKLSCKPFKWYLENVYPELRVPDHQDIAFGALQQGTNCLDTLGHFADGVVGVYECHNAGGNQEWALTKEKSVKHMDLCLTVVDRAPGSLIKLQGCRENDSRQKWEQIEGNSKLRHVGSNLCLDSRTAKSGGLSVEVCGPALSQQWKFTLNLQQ
Sequence of UniProt Q53FT3 (Q53FT3 whole entry, looked up): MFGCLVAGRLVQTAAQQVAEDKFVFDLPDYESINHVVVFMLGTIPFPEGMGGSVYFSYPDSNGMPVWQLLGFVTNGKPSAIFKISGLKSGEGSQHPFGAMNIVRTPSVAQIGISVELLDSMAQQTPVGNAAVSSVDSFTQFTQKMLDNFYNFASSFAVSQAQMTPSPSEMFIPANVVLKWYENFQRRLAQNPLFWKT
Sequence of UniProt Q86VQ1 (Q86VQ1 whole entry, looked up): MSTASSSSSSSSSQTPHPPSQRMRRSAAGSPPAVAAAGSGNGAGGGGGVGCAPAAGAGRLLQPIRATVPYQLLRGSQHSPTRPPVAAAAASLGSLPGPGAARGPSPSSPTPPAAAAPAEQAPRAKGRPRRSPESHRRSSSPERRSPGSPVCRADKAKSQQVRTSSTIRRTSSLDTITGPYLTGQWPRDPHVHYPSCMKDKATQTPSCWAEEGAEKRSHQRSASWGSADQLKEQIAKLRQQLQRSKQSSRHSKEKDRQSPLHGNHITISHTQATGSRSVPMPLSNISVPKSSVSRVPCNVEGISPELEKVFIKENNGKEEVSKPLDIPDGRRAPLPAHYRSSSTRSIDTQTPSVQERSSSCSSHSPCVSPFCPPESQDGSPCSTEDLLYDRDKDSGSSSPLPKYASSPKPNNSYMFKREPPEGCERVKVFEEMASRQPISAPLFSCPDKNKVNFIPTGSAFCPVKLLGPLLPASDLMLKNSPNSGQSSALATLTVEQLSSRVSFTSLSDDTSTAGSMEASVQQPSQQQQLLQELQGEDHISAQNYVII
Sequence of UniProt Q8TEQ6 (Q8TEQ6 whole entry, looked up): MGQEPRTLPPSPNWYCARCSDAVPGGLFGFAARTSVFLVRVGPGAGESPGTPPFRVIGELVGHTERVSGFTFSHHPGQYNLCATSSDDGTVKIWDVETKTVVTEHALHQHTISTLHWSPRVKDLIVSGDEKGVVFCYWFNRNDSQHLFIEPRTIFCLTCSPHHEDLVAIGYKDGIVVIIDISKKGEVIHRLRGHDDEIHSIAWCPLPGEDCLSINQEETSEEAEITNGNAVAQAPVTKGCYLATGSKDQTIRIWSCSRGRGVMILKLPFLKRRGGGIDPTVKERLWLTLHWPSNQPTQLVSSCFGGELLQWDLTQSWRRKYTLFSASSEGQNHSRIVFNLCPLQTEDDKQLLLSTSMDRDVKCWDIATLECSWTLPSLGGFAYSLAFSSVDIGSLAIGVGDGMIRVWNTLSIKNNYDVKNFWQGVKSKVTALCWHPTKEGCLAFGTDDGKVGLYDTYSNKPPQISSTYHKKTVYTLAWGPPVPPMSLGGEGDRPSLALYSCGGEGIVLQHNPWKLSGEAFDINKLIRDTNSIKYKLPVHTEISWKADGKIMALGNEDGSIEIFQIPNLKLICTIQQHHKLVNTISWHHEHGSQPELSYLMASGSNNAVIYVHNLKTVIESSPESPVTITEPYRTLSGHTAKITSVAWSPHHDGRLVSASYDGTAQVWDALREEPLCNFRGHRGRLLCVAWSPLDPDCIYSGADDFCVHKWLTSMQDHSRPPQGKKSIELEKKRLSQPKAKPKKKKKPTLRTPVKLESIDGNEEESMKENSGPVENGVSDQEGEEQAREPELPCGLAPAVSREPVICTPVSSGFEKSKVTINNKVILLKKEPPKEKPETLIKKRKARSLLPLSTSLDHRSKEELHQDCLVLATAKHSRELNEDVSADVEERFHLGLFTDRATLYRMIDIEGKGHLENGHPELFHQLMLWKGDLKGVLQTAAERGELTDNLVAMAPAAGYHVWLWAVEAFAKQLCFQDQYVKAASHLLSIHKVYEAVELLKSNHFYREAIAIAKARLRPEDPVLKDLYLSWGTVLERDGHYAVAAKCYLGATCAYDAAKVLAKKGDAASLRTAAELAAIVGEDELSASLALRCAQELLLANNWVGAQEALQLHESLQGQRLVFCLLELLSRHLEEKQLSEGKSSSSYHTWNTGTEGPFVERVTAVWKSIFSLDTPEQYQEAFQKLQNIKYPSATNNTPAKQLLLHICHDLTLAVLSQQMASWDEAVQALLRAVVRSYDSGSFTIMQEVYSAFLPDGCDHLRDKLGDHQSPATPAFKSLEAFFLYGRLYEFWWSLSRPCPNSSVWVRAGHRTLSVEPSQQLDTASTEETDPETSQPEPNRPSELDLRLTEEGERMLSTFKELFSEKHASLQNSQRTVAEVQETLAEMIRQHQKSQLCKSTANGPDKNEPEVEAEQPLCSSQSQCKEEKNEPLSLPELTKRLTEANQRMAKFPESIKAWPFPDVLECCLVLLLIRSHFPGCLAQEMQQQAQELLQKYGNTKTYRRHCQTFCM
Sequence of UniProt Q8NCW6 (Q8NCW6 whole entry, looked up): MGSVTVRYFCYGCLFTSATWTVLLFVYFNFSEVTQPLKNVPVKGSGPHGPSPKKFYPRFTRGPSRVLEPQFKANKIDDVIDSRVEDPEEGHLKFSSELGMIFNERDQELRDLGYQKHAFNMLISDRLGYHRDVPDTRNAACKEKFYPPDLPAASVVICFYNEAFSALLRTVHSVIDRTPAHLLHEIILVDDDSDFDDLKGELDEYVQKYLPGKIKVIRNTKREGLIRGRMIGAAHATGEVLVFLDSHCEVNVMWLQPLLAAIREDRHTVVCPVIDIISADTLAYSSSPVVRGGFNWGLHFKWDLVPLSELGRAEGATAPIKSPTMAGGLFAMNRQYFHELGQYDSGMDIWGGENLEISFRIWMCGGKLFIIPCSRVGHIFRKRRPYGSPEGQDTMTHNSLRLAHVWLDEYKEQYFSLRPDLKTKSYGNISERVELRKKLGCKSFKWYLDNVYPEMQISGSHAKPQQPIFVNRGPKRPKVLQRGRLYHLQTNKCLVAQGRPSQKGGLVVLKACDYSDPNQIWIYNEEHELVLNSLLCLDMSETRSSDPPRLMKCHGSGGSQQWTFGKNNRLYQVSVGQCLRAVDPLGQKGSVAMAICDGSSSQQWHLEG
Sequence of UniProt Q9BUP3 (Q9BUP3 whole entry, looked up): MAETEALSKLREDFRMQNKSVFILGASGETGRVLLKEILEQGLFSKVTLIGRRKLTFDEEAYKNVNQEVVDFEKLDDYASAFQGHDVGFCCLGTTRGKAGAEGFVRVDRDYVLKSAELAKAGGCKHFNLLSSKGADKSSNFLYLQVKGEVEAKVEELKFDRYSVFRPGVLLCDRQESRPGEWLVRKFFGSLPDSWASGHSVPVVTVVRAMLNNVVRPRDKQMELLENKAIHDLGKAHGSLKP
Sequence of UniProt Q9P2H3 (Q9P2H3 whole entry, looked up): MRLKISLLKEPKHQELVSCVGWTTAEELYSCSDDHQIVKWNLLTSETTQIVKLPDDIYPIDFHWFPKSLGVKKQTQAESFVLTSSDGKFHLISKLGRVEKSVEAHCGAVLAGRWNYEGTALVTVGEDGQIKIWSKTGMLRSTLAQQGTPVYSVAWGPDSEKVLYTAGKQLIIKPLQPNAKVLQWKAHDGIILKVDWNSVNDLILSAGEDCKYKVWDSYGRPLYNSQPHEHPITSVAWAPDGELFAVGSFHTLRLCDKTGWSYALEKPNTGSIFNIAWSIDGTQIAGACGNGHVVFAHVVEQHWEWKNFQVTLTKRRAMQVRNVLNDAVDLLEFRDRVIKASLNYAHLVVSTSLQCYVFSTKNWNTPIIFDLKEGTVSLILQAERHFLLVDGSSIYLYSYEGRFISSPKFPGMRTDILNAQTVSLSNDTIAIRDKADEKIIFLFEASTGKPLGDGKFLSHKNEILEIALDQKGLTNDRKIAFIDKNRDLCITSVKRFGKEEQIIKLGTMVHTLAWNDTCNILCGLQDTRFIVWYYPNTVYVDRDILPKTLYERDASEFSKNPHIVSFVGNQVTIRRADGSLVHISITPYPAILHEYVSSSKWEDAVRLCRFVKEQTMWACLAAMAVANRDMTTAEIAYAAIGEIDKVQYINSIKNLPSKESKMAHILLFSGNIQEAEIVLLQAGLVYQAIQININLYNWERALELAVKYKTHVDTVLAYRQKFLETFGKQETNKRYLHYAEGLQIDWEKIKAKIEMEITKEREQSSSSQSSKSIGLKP
Sequence of UniProt P49840 (P49840 whole entry, looked up): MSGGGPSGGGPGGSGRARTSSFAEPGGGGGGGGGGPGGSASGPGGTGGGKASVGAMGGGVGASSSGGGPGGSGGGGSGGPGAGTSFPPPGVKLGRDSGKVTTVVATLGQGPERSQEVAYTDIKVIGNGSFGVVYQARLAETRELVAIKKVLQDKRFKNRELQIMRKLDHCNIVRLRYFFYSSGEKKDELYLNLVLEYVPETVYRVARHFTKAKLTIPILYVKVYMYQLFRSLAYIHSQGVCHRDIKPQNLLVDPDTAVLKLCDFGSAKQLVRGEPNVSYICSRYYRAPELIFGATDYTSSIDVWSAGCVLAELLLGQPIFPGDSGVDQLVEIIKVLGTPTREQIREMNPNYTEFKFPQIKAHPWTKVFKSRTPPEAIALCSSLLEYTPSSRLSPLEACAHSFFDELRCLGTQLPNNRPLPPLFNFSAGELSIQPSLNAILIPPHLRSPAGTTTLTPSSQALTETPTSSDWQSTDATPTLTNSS

Compound in one experiment: CC1=C(C(CC(=O)N1)C2=CC=C(C=C2)C(F)(F)F)C(=O)NC3=C(C=C4C(=C3)C=NN4)F
As to the kind of experiment: log2 fold change, soluble protein after heating vs DMSO (PISA); higher = thermal stabilisation; K562 cells, 10 uM, 30 min; active = over 0.2 and 3.5 SD of the protein, either way, in both replicates (recomputed). The method, boiled down:
(§1)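 K562 cells at 2×10^6 cells/mL were treated for 30 min with 10 μM compound, and aliquots were heated for 3 min over 48°C-58°C before pooling. Extraction used PBS with 0.5% NP-40 at 4°C, and soluble protein was the supernatant after 21,000xg for 90 min, measured by TMTpro 16plex LC-MS/MS with channel sums equalised. Thermal stability values, relative to control samples and from duplicates, are log2 fold changes.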
With GLCCI1 (UniProt Q86VQ1), the log2 fold change is 0.098 (inactive). Still for that read-out and setting: with GSK3A (UniProt P49840) the figure was 0.011 (inactive). With HIST2H3A (UniProt Q71DI3), the log2 fold change was 0.002 (inactive). With GEMIN6 (UniProt Q8WXD5), the log2 fold change is -0.004 (inactive). For the target IFT80 isoform 3 (UniProt Q9P2H3), the log2 fold change was -0.085 (inactive).

With FKBP4 (UniProt Q02790), the log2 fold change was -0.019 (inactive). As for HIC2 (UniProt Q96JB3), the log2 fold change was 0.015 (inactive). For FAM91A1 (UniProt Q658Y4), the log2 fold change is 0.018 (inactive). Consider HIKESHI (UniProt Q53FT3), for which the log2 fold change was -0.043 (inactive). Turning to HSPA8 (UniProt E9PK54), the log2 fold change is 0.017 (inactive). Turning to GTF2A2 (UniProt P52657), the log2 fold change is 0.016 (inactive). On to HMGB3 (UniProt O15347), for which the log2 fold change is -0.003 (inactive). As for FANCD2 isoform 1 (UniProt Q9BXW9), the log2 fold change is 0.002 (inactive). Consider HBZ (UniProt P02008), for which the log2 fold change is 0.004 (inactive).

Regarding GMEB1 (UniProt Q9Y692), the log2 fold change is 0.011 (inactive). On to HTATIP2 isoform 3 (UniProt Q9BUP3), for which the log2 fold change is -0.017 (inactive). Regarding GOLPH3 (UniProt Q9H4A6), the log2 fold change was 0 (inactive). The same measure, in the same setting: with HIP1R (UniProt O75146) the figure was -0.004 (inactive); with GCSH (UniProt P23434), 0.029 (inactive). For the target GALNT11 (UniProt Q8NCW6), the log2 fold change was 0.002 (inactive). On to FDPS (UniProt P14324), for which the log2 fold change was 0.007 (inactive). Consider FEN1 (UniProt P39748), for which the log2 fold change is -0.067 (inactive).

Regarding GEMIN5 (UniProt Q8TEQ6), the log2 fold change was 0.004 (inactive). With HMG20A (UniProt Q9NP66), the log2 fold change was -0.008 (inactive).

As for GALNT2 (UniProt Q10471), the log2 fold change was -0.028 (inactive). IGF2BP2 (UniProt Q9Y6M1): the log2 fold change is 0.087 (inactive). For the target GEMIN2 (UniProt O14893), the log2 fold change was 0.044 (inactive). Take IFT74 (UniProt Q96LB3): the log2 fold change was -0.085 (inactive). In the case of HSPA2 (UniProt P54652), the log2 fold change is 0.023 (inactive).

For the target HNRNPK isoform 2 (UniProt P61978), the log2 fold change was 0.005 (inactive). As for HNRNPH1 (UniProt P31943), the log2 fold change is 0.011 (inactive).

Compound in another experiment: CC1=C(C2=C(C=C1)C(=O)C3=CC=CC=C3N2CCCN)C
The experiment is described as above. The method, boiled down: as §1
Take GLCCI1 (UniProt Q86VQ1): the log2 fold change is -0.013 (inactive). Turning to GSK3A (UniProt P49840), the log2 fold change is 0.022 (inactive).

HIST2H3A (UniProt Q71DI3): the log2 fold change is 0.727 (inactive). On to GEMIN6 (UniProt Q8WXD5), for which the log2 fold change was 0.03 (inactive). Take IFT80 isoform 3 (UniProt Q9P2H3): the log2 fold change was 0.073 (inactive). As for FKBP4 (UniProt Q02790), the log2 fold change was 0.013 (inactive). On to HIC2 (UniProt Q96JB3), for which the log2 fold change is 0.088 (inactive). As to FAM91A1 (UniProt Q658Y4), the log2 fold change was 0.083 (inactive). For the target HIKESHI (UniProt Q53FT3), the log2 fold change is 0.061 (inactive).

On to HSPA8 (UniProt E9PK54), for which the log2 fold change was -0.262 (inactive). Consider GTF2A2 (UniProt P52657), for which the log2 fold change was -0.357 (active). Turning to GBE1 (UniProt Q04446), the log2 fold change is 0.04 (inactive). In the case of HMGB3 (UniProt O15347), the log2 fold change is 0.016 (inactive). Same read-out and setting: with FANCD2 isoform 1 (UniProt Q9BXW9) the figure was -0.369 (active); with HBZ (UniProt P02008), 0.088 (inactive); with GLIPR2 (UniProt Q9H4G4), 0.061 (inactive). Consider GMEB1 (UniProt Q9Y692), for which the log2 fold change was -0.297 (active).

In the case of HTATIP2 isoform 3 (UniProt Q9BUP3), the log2 fold change is 0.025 (inactive). As to GOLPH3 (UniProt Q9H4A6), the log2 fold change is -0.028 (inactive).

With HIP1R (UniProt O75146), the log2 fold change was 0.138 (inactive). As to GCSH (UniProt P23434), the log2 fold change was 0.03 (inactive).

Turning to GALNT11 (UniProt Q8NCW6), the log2 fold change was 0.039 (inactive). Take FDPS (UniProt P14324): the log2 fold change was 0.083 (inactive). On the same count and under the same terms, with FEN1 (UniProt P39748) the figure was -0.016 (inactive); with GEMIN5 (UniProt Q8TEQ6), -0.28 (active).

As to HMG20A (UniProt Q9NP66), the log2 fold change is 0.007 (inactive).

With GALNT2 (UniProt Q10471), the log2 fold change was 0.007 (inactive). For IGF2BP2 (UniProt Q9Y6M1), the log2 fold change is -0.054 (inactive). For the target GOLGA8R (UniProt I6L899), the log2 fold change was 0.201 (inactive). With IFT74 (UniProt Q96LB3), the log2 fold change is 0.071 (inactive). For HNRNPK isoform 2 (UniProt P61978), the log2 fold change is -0.062 (inactive).

HNRNPH1 (UniProt P31943): the log2 fold change is -0.045 (inactive). Consider FIBP (UniProt O43427), for which the log2 fold change is -0.039 (inactive).

The values above are taken from the supplement of paper PMC10849652.
